Unmarked numbers belong to inactive results.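 How the source made its calls: active = AUC reduced over 20% with Padj below 0.05 in at least 2 of 3 replicates; inactive = otherwise.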
What was measured:
Assay in all cases: growth AUC relative to DMSO control (median of replicates) (fraction); higher = more growth (less inhibition), active = hit call of the paper
Details in all cases: 20 µM; 24 h
[1] = tested on: Akkermansia muciniphila
In short: (§1)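 For each compound at 20 µM (1% DMSO), gut bacterial monocultures seeded at OD600 0.05 grew anaerobically in mGAM at 37 °C in round-bottom 96-well plates. Hourly OD600 readings over 24 h gave growth curves whose minimum OD was set to 0. Area under these curves was normalised to the plate median of solvent-only wells, or to row and column medians on the industrial chemical plate. Values are medians of three biological replicates grown on separate days.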

[2] = tested on: Bacteroides caccae
In short: as §1

[3] = tested on: Bacteroides clarus
In short: as §1

[4] = tested on: Bacteroides dorei
In short: as §1

[5] = tested on: Bacteroides stercoris
In short: as §1

[6] = tested on: Bacteroides thetaiotaomicron
In short: as §1

[7] = tested on: Bacteroides uniformis
In short: as §1

[8] = tested on: Bifidobacterium longum subsp. longum
In short: as §1

[9] = tested on: Clostridium difficile
In short: as §1

[10] = tested on: Collinsella aerofaciens
In short: as §1

[11] = tested on: Coprococcus comes
In short: as §1

[12] = tested on: Escherichia coli ED1a
In short: as §1

[13] = tested on: Escherichia coli IAI1
In short: as §1

[14] = tested on: Eubacterium rectale
In short: as §1

[15] = tested on: Fusobacterium nucleatum subsp. animalis
In short: as §1

[16] = tested on: Lactobacillus gasseri
In short: as §1

[17] = tested on: Lactobacillus paracasei
In short: as §1

[18] = tested on: Odoribacter splanchnicus
In short: as §1

[19] = tested on: Parabacteroides distasonis
In short: as §1

[20] = tested on: Parabacteroides merdae
In short: as §1

Structure (SMILES)	growth AUC [1]	growth AUC [2]	growth AUC [3]	growth AUC [4]	growth AUC [5]	growth AUC [6]	growth AUC [7]	growth AUC [8]	growth AUC [9]	growth AUC [10]	growth AUC [11]	growth AUC [12]	growth AUC [13]	growth AUC [14]	growth AUC [15]	growth AUC [16]	growth AUC [17]	growth AUC [18]	growth AUC [19]	growth AUC [20]
O=[N+]([O-])/N=C1\NCCN1Cc1ccc(Cl)nc1	0.979	1.01	1.02	1.03	1.08	0.984	1	0.963	0.99	0.98	0.975	1.02	1	1.06	1.06	0.862	0.951	1.09	1.02	1.07
COP(=S)(OC)Oc1c(Cl)cc(C)cc1Cl	0.999	0.966	0.993	0.964	0.958	1.01	0.97	0.98	0.985	0.975	0.99	0.983	0.99	1	0.971	0.925	1.06	0.97	0.96	0.998
CCCOP(=S)(OCCC)SCC(=O)N1CCCCC1C (stereo not given)	0.978	0.956	0.953	0.968	0.892	0.873	0.9	1.06	1.02	1.06	0.943	0.985	1	1	1.08	0.891	1.02	1.01	0.676 (active)	0.955
CC1=C(C(=O)Nc2ccccc2)S(=O)(=O)CCO1	0.915	0.983	0.976	0.977	1.02	0.994	0.981	0.944	0.973	1.02	0.986	1.02	0.994	0.985	0.959	0.998	0.981	0.962	0.975	1
O=C(Nc1ccccc1-c1ccc(Cl)cc1)c1cccnc1Cl	0.987	0.998	0.986	0.998	1.01	0.958	0.966	1.03	0.998	0.999	1	0.981	1.01	0.968	0.956	1.08	0.972	0.86	0.839	0.998
OC(Cc1ccccc1Cl)(Cn1[nH]cnc1=S)C1(Cl)CC1 (stereo not given)	1.02	0.971	0.856	0.91	1.04	0.821	0.805	0.842	0.985	1.04	0.932	1.02	1.04	0.897	1.02	1.01	1.04	0.825	0.916	0.894
CN(C)S(=O)(=O)N(SC(F)(Cl)Cl)c1ccccc1	1.13	1.01	1.03	0.998	1.2	1.01	1.03	0.989	1.01	0.98	1.04	1.03	1.01	1.09	1.06	1.03	1.07	1.04	1.02	0.99
CCOP(=S)(OCC)Oc1ccc(=O)n(-c2ccccc2)n1	0.918	0.997	0.943	0.977	0.959	0.948	0.949	1.04	0.936	0.99	0.973	0.965	0.97	0.956	0.955	0.928	1.01	0.986	0.922	0.974

Reference: the supplement of paper PMC12669032
